# Source: PubChem BioAssay (NCATS)
# Results filed as inconclusive are left out. The source made the active and inactive calls. Unless noted, the call rests on the fitted dose curve.
# Tests used:
# [1] = molecular target: Lysosomal acid glucosylceramidase (Homo sapiens) (UniProt P04062); experiment: Glucocerebrosidase-p2 (AID 348; in the data active means potency below about 10 µM; further: potency means the concentration at half of the fitted maximal effect); conditions: purified GBA, blue fluorogenic substrate, 40 min
# Sequence of Lysosomal acid glucosylceramidase (Homo sapiens) (P04062 whole entry, looked up): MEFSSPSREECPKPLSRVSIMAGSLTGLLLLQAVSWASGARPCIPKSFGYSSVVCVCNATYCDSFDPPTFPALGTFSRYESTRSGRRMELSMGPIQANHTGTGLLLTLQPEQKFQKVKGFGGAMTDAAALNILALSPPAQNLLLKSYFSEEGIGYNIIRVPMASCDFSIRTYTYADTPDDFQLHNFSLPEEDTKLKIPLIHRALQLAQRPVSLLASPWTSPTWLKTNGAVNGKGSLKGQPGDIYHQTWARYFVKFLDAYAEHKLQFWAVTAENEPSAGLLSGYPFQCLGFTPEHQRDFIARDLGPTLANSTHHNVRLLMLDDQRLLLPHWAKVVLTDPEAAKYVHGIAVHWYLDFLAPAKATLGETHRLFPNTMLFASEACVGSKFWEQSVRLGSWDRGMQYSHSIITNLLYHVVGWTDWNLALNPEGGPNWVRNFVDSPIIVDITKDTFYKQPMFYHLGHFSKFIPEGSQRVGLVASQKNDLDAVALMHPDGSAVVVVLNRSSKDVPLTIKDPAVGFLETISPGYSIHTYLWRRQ
# Summary of the method: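 Compounds titrated from 0.6 nM upwards against 0.2 nM enzyme in pH 5.9 citric acid/KH2PO4, taurocholate, tween-20; blue fluorogenic substrate 80 uM, 40 min room temperature, stopped and read Ex 365/Em 440 for AC50.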
# [2] = AP1 Signaling Pathway (AID 357; active means well fitted curve in either direction with a large enough effect, not every such curve was filed as active;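 further: ME-180 reporter cells stimulated with EGF at its EC50 level; on the % scale 0 is the no-effect control and ±100 the full control effect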); conditions: ME-180 AP-1-bla reporter, EGF-induced, beta-lactamase ratio, 5 h; at 7.69 µM (top of the series) unless noted
# Summary of the method: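 Modulation of EGF-driven AP-1 transcription was assessed with a beta-lactamase reporter in ME-180 cells. Compound and EC50 EGF were co-incubated 5 hours at 37 °C before 2.5-hour CCF4 loading at room temperature and dual-emission reading.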
# [3] = molecular target: Cytochrome P450 1A2 (Homo sapiens) (UniProt P05177); experiment: p450-cyp1a2 (AID 410); conditions: recombinant CYP1A2, luciferin-ME demethylation, luminescence; series mostly up to 57 µM; further: potency means the concentration at half of the fitted maximal effect;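 on activity change, negative = inhibition: -100% = full effect of reference inhibitor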
# Sequence of Cytochrome P450 1A2 (Homo sapiens) (P05177 whole entry, looked up): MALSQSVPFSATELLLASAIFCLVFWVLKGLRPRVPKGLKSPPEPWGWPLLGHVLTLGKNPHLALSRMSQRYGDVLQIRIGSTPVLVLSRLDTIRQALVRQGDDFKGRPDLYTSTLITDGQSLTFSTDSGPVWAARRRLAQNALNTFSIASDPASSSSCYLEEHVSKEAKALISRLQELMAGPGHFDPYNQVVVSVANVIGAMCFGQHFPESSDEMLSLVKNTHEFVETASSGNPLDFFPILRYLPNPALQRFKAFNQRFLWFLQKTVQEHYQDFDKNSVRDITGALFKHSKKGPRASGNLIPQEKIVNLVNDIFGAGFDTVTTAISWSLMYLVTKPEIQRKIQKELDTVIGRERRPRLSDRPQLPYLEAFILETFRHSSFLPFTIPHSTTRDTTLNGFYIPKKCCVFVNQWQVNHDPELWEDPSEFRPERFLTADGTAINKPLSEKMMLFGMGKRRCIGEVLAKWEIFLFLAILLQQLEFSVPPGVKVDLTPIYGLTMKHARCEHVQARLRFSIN
# Summary of the method: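 Inhibition was calculated relative to 57 uM furafylline (full inhibition). The reaction used human CYP1A2 at 20nM with Luciferin-ME at its Km, 100uM, driven by an NADPH-regenerating system for 60 min at room temperature.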
# [4] = Stat Signaling Pathway (AID 446; active means well fitted curve in either direction with a large enough effect, not every such curve was filed as active;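 further: ME-180 cervical cancer cells given 40 pM IL-6 alongside compound; SIE-controlled beta-lactamase reporter measured as 460/530 nm FRET emission ratio; on the % scale 0 is the no-effect control and ±100 the full control effect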); conditions: ME-180 SIE beta-lactamase reporter, IL-6 stimulated, 5 h; at 7.69 µM (top of the series) unless noted
# Summary of the method: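 ME-180 cells carrying a SIE-driven beta-lactamase reporter are stimulated with 40 pM IL-6 for 5 h at 37C in the presence of compound. The 460/530 nm FRET substrate ratio is read after 2.5 h at RT. Data are normalised to 300 pM IL-6 and to 125 nM JAK inhibitor controls.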
# [5] = molecular target: Glucocorticoid receptor (Homo sapiens) (UniProt P04150); experiment: GR-GFP Redistribution (AID 450;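 active means compounds whose dose series gives a full or clear partial fitted curve of increased nuclear translocation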; further: potency means the concentration at half of the fitted maximal effect); conditions: U2OS GR-GFP nuclear translocation, laser cytometry, 2 h
# Sequence of Glucocorticoid receptor (Homo sapiens) (P04150 whole entry, looked up, the tested form may be a part): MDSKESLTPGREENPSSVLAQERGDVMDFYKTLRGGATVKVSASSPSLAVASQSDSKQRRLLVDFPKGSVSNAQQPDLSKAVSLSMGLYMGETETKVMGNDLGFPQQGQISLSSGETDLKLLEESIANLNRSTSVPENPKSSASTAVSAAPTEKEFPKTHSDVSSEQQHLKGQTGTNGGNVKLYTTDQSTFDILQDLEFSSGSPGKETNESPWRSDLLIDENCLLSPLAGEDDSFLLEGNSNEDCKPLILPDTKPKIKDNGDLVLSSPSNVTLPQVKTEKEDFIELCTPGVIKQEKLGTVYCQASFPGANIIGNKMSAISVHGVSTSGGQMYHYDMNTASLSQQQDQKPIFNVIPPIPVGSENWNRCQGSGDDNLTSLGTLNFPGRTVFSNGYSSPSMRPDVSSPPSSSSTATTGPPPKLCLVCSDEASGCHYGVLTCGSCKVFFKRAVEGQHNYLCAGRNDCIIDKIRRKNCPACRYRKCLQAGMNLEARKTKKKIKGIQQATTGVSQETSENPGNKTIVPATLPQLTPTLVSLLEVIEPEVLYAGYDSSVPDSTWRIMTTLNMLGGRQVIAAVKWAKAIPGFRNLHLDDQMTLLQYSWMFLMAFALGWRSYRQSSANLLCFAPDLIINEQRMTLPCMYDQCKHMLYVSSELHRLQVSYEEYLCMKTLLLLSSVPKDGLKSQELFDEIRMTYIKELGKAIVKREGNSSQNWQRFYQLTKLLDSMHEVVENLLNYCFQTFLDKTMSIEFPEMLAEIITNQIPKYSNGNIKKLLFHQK
# [6] = molecular target: Glucocorticoid receptor (Homo sapiens) (UniProt P04150); experiment: GR-EFC Redistribution (AID 451); conditions: CHO-K1 GR-EFC translocation, beta-gal luminescence, 2 h; further: potency means the concentration at half of the fitted maximal effect
# Summary of the method: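 CHO-K1 cells expressing nuclear EA and GR-ED fragments of b-gal; compounds titrated up to 46 uM final, 2 h at 37 C. GR nuclear translocation read as complemented b-gal luminescence after 1 h RT detection.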
# [7] = molecular target: Mitogen-activated protein kinase 10 (Mus musculus) (UniProt Q61831); experiment: JNK3 AlphaScreen Assay (AID 530; active means well fitted curve in either direction with a large enough effect, not every such curve was filed as active;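 further: kinase came from lysate of stimulated human HepG2 cells; signal reports phosphorylation of biotinylated GST-cJun 1-79 at Ser73 with 10 µM ATP; on the % scale 0 is the no-effect control and ±100 the full control effect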); conditions: JNK3 lysate, c-Jun phosphorylation; series mostly up to 57.1 µM
# Summary of the method: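 qHTS format: compounds tested as titrations against IL-1beta/TNF-alpha-activated HepG2 lysate JNK3 with biotin-GST-cJun substrate and 10 uM ATP at room temperature. Loss of anti-phospho-cJun AlphaScreen signal indicates inhibition.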
# [8] = molecular target: Cytochrome P450 3A4 (Homo sapiens) (UniProt P08684); experiment: qHTS Assay for Activators of Cytochrome P450 3A4 (AID 885; active means well fitted curve in the direction sought with a large enough effect; an effect the other way counts as inactive or inconclusive; further: nearly all actives have a fitted effect of over 65% in size); conditions: recombinant CYP3A4, Luciferin-PPXE luminescence, 60 min; series mostly up to 57.1 µM
# Sequence of Cytochrome P450 3A4 (Homo sapiens) (P08684 whole entry, looked up): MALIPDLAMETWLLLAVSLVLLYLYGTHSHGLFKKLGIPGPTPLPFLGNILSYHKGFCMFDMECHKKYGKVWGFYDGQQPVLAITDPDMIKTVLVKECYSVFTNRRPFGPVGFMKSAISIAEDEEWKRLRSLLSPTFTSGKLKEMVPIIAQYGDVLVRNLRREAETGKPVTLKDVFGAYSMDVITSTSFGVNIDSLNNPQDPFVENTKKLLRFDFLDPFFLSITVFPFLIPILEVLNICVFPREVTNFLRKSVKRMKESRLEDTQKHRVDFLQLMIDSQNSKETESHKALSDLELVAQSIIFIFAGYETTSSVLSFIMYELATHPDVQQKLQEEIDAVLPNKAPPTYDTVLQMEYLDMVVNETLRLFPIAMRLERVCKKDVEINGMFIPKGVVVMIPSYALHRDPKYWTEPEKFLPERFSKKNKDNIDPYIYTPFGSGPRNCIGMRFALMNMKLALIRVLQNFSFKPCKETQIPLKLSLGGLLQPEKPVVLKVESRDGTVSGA
# Summary of the method: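 Human CYP3A4 (20 nM) with Luciferin-PPXE at 25 uM (its KM) in 200 mM KPO4; 10 min compound preincubation, then NADPH regeneration and 60 min reaction at RT. Luciferin read by luminescence; normalized to 57 uM ketoconazole full inhibition.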
# [9] = Confirmation and Secondary Assay for Modulators of Hemoglobin Beta Chain Splicing at IVS2 654 locus (AID 910; active means well fitted curve in the direction sought with a large enough effect; an effect the other way counts as inactive or inconclusive;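 further: HeLa cells stably carrying EGFP split by mutant beta-globin IVS2-654 intron; % of control where 0% means no effect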); conditions: HeLa EGFP-654 splicing reporter, GFP fluorescence, 48 h; series mostly up to 38.3 µM
# Summary of the method: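 HeLa cells stably expressing EGFP interrupted by β-globin IVS2-654 intron, seeded overnight in Opti-MEM/2% FCS, then treated 2 days at 37 °C. Restored splicing read as total peak GFP intensity per well by laser scanning cytometry (488 nm excitation, 500–520 nm emission); 500 nM antisense PNA as control.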
# [10] = Confirmation and Secondary Assay for Modulators of Hemoglobin Beta Chain Splicing at IVS2 705 locus (AID 930; active means well fitted curve in the direction sought with a large enough effect; an effect the other way counts as inactive or inconclusive;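 further: HeLa cells stably expressing the EGFP-705 splicing reporter; GFP fluorescence per well restored by corrected splicing of the IVS2-705 intron in EGFP; % of control where 0% means no effect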); conditions: HeLa EGFP-705 splicing reporter, GFP fluorescence, 48 h; series mostly up to 38.3 µM
# Summary of the method: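 Assay measures total GFP intensity per well in HeLa EGFP-705 cells after 2 days with compound; mis-splicing normally truncates EGFP, so fluorescence indicates corrected splicing.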
# [11] = qHTS Assay for Lipid Storage Modulators (AID 1519); conditions: Drosophila S3 cells, BODIPY lipid droplet/cell ratio, laser cytometry, cells loaded with oleic acid; for activity change, negative = inhibition: at 57.5 µM (top of the series)
# Summary of the method: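 Cells seeded at 5,000 per well were treated with compounds over a concentration series and loaded with oleic acid (400 uM, as added). Lipid droplet fluorescence (488 nm excitation, 500-530 nm channel) was read by laser-scanning cytometry and normalized to 20 uM Triacsin C.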
# [12] = Primary qHTS for small molecule stabilizers of the endoplasmic reticulum resident proteome: Secreted ER Calcium Modulated Protein (SERCaMP) assay (AID 1508630; active means well fitted curve in the direction sought with a large enough effect; an effect the other way counts as inactive or inconclusive; further: on the % scale 0 is the no-effect control and ±100 the full control effect); conditions: SH-SY5Y GLuc-SERCaMP (Gaussia luciferase released on ER calcium loss) secretion, thapsigargin, luminescence; series mostly up to 38.4 µM
# Summary of the method: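 GLuc-SERCaMP-expressing SH-SY5Y cells, pretreated 16 h with compound, are challenged with thapsigargin to empty ER calcium stores; after 4 h, coelenterazine is added directly to the medium and luminescence is imaged.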
# [13] = molecular target: 3',5'-cyclic-AMP phosphodiesterase 4B (Homo sapiens) (UniProt Q07343); experiment: qHTS Assay for Inhibitors of PDE-IV (AID 607; active means well fitted activation curve with a large enough effect in the main read-out, with a control signal flat, not every such curve was filed as active; further: % of control where 0% means no effect); conditions: HEK293 ACTOne CNG channel cells, membrane potential fluorescence; series mostly up to 22.9 µM
# Sequence of 3',5'-cyclic-AMP phosphodiesterase 4B (Homo sapiens) (Q07343 whole entry, looked up): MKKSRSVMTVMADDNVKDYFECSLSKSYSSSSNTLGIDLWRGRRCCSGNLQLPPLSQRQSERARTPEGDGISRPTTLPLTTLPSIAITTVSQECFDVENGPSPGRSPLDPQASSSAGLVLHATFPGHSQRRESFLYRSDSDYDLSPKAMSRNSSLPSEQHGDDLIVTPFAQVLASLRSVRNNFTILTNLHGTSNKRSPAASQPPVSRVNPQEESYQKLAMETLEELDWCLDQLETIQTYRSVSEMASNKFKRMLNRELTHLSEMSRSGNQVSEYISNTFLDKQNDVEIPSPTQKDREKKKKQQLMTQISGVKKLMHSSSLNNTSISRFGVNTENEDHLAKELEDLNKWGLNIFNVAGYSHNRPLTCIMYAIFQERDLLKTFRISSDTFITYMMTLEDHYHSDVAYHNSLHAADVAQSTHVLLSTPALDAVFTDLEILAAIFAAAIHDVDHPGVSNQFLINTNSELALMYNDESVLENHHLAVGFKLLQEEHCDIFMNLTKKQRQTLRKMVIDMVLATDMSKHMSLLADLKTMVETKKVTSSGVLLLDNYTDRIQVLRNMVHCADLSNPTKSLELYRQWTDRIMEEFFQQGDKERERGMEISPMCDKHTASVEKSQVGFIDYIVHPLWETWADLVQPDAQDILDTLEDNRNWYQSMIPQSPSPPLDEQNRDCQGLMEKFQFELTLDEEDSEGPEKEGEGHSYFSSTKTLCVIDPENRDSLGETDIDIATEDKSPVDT
# Summary of the method: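 HEK293 ACTOne cells with CNG channel (1000/well), endogenous PDE4; membrane potential dye, compounds up to 22.9 uM final. Fluorescence Ex 535/Em 590; RO 20-1724 (100 uM final) as reference.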
# [14] = molecular target: Cytochrome P450 3A4 (Homo sapiens) (UniProt P08684); experiment: qHTS Assay for Inhibitors and Substrates of Cytochrome P450 3A4 (AID 884; active means well fitted curve in the direction sought with a large enough effect; an effect the other way counts as inactive or inconclusive; further: on the % scale 0 is the no-effect control and ±100 the full control effect; nearly all actives have a fitted effect of over 50% in size); conditions: recombinant CYP3A4, Luciferin-PPXE luminescence; series mostly up to 57.1 µM
# Summary of the method: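 20 nM human CYP3A4 with 25 uM Luciferin-PPXE (at KM) in 200 mM KPO4, preincubated 10 min with compound; NADPH regeneration started a 60 min RT reaction. Luciferin detected by luminescence, normalized to 57 uM ketoconazole as full inhibition.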
# [15] = molecular target: Cytochrome P450 2C19 (Homo sapiens) (UniProt P33261); experiment: qHTS Assay for Inhibitors and Substrates of Cytochrome P450 2C19 (AID 899; active means well fitted curve in the direction sought with a large enough effect; an effect the other way counts as inactive or inconclusive; further: nearly all actives have a fitted effect of over 60% in size; further: potency means the concentration at half of the fitted maximal effect); conditions: recombinant CYP2C19, luciferin-H EGE luminescence; series mostly up to 57.1 µM
# Sequence of Cytochrome P450 2C19 (Homo sapiens) (P33261 whole entry, looked up): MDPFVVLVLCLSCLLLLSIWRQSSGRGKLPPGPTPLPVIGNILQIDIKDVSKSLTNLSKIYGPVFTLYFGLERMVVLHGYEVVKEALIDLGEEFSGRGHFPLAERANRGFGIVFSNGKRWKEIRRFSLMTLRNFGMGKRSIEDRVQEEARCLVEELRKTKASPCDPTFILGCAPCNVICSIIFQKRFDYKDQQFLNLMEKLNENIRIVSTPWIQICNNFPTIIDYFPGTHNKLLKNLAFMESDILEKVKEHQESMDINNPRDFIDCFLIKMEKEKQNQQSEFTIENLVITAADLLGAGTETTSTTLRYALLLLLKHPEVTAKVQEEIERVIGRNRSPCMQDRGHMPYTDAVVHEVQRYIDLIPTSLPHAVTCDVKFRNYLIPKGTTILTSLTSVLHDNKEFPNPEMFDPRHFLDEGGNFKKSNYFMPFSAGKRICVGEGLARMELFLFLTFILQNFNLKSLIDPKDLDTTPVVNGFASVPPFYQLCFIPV
# Summary of the method: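 5 nM human CYP2C19 with 10uM Luciferin-H EGE (at KM) in 50mM KPO4, compound preincubated 10 min at 37C, then NADPH regeneration for 60 min at 37C. Luciferin read by luminescence after detection reagent; normalized to 57uM ketoconazole as full inhibition.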
# [16] = molecular target: Cytochrome P450 2C9 (Homo sapiens) (UniProt P11712); experiment: qHTS Assay for Inhibitors and Substrates of Cytochrome P450 2C9 (AID 883; active means well fitted curve in the direction sought with a large enough effect; an effect the other way counts as inactive or inconclusive; further: nearly all actives have a fitted effect of over 60% in size; further: potency means the concentration at half of the fitted maximal effect); conditions: recombinant CYP2C9, luciferin-H luminescence, 60 min; series mostly up to 57.1 µM
# Sequence of Cytochrome P450 2C9 (Homo sapiens) (P11712 whole entry, looked up): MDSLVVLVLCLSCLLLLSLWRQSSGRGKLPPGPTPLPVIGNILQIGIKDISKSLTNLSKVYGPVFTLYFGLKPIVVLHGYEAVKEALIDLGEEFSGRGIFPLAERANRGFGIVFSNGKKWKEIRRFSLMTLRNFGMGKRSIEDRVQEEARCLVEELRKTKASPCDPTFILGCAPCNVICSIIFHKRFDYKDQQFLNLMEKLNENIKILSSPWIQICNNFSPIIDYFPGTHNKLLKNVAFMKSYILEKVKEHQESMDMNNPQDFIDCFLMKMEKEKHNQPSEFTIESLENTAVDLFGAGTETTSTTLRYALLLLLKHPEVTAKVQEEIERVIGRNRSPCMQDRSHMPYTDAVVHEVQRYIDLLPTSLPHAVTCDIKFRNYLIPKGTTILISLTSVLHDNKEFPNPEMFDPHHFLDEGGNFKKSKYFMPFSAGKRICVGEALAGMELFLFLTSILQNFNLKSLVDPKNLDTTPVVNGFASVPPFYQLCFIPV
# Summary of the method: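 Human CYP2C9 (10nM) with Luciferin-H at 100uM (its KM) in 25mM KPO4; compound preincubated 10 min at 37C, then NADPH regeneration for 60 min at 37C. Luciferin read by luminescence after detection reagent; normalized to 57uM sulphaphenazole as full inhibition.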
# [17] = measured here: cell count channel max response
# [18] = measured here: lipid channel max response
SMILES,Potency [1],"activity change, negative = inhibition [2]",Potency [3],"activity, negative = inhibition [4]",Potency [5],Potency [6],Potency [7],Potency [8],Potency [9],outcome [10],"activity change, negative = inhibition [11]","max response [11, 17]","max response [11, 18]",outcome [12],Potency [13],Potency [14],Potency [15],Potency [16]
COc1ccccc1CNc1nc(-c2ccccc2CN(C)C)nc2ccccc12,> 11.4 µM (inactive),16.7% (inactive),0.794 µM (active),-12.4% (inactive),> 46 µM (inactive),> 46 µM (inactive),inactive,inactive,inactive,inactive,3.53% (inactive),-19.9%,-15.9%,inactive,,,,
O=C(c1cccc(F)c1)N1CCC2(CCCN(Cc3ccccc3)C2)CC1,> 11.4 µM (inactive),1.11% (inactive),inactive,-5.98% (inactive),,> 46 µM (inactive),inactive,,,,-8.15% (inactive),20.2%,12%,inactive,inactive,,,
CN(C)Cc1ccccc1-c1cncnc1NCc1cccs1,> 11.4 µM (inactive),8.74% (inactive),25.1 µM (active),-5.04% (inactive),> 46 µM (inactive),> 46 µM (inactive),inactive,inactive,inactive,inactive,5.02% (inactive),16.5%,25.4%,inactive,inactive,,,
CN(C)c1ccc(-c2cncnc2NCc2ccccc2)cc1,> 11.4 µM (inactive),-0.796% (inactive),1 µM (active),-2.24% (inactive),> 46 µM (inactive),> 46 µM (inactive),,,inactive,inactive,9.86% (inactive),-3.1%,16.1%,inactive,,inactive,0.398 µM (active),
O=C(c1ccco1)N1CCC2(CCN(Cc3ccncc3)CC2)CC1,> 11.4 µM (inactive),1.28% (inactive),20 µM (active),-11.4% (inactive),,> 46 µM (inactive),inactive,inactive,,,6.5% (inactive),12.7%,20.5%,inactive,inactive,,,7.94 µM (active)
CN1CCCC2(CCN(S(=O)(=O)c3ccccc3)CC2)C1,> 11.4 µM (inactive),17.6% (inactive),20 µM (active),-3% (inactive),,> 46 µM (inactive),inactive,,,,2.33% (inactive),19.8%,25%,inactive,inactive,,,
CC(C)CN1CCC2(CC1)CCN(C(=O)c1cnccn1)CC2,> 11.4 µM (inactive),-3.54% (inactive),inactive,3.68% (inactive),,> 46 µM (inactive),inactive,,,,-2.81% (inactive),-8.95%,-8.33%,inactive,inactive,,,
O=S(=O)(c1ccccc1)N1CCC2(CCN(Cc3nccs3)CC2)CC1,> 11.4 µM (inactive),19.1% (inactive),inactive,-4.54% (inactive),,> 46 µM (inactive),inactive,,,,0.281% (inactive),4.88%,7.01%,inactive,inactive,,,
CS(=O)(=O)N1CCC2(CCN(c3ccncc3)CC2)CC1,> 11.4 µM (inactive),-13.1% (inactive),12.6 µM (active),0.543% (inactive),,> 46 µM (inactive),inactive,,,,3.83% (inactive),7.45%,13.6%,inactive,inactive,,,
COc1ccccc1CN1CCC2(CC1)CCN(C(=O)c1ccco1)CC2,> 11.4 µM (inactive),-17.3% (inactive),inactive,-4.26% (inactive),,> 46 µM (inactive),inactive,,,,3.05% (inactive),1.79%,7.5%,inactive,inactive,,,
COCC(=O)N1CCC2(CCCN(Cc3ccccc3)C2)CC1,> 11.4 µM (inactive),-19.3% (inactive),inactive,0.327% (inactive),,> 46 µM (inactive),inactive,,,,2.23% (inactive),22.3%,27.9%,inactive,inactive,,,
N#Cc1ccc(CN2CCCC3(CCN(C(=O)c4ccncc4)CC3)C2)cc1,> 11.4 µM (inactive),-16.7% (inactive),inactive,1.22% (inactive),,> 46 µM (inactive),inactive,inactive,,,2.04% (inactive),4.42%,7.34%,inactive,inactive,,inactive,inactive
O=C(c1cc(C(F)(F)F)cc(C(F)(F)F)c1)N1CCC[C@@]2(CCN(c3ncccn3)C2)C1,> 11.4 µM (inactive),8.42% (inactive),inactive,-17.1% (inactive),,> 46 µM (inactive),inactive,inactive,,,4.69% (inactive),8.96%,17.5%,inactive,inactive,,,
CN1CCCC2(CCN(C(=O)c3cc(C(F)(F)F)cc(C(F)(F)F)c3)CC2)C1,> 11.4 µM (inactive),5.94% (inactive),inactive,4.14% (inactive),,> 46 µM (inactive),inactive,inactive,,,3.25% (inactive),17.7%,23.1%,inactive,inactive,,,
